Results from ChEMBL document CHEMBL1961873, “Compounds: GSK PKIS; Assays: Nanosyn kinase panel” (2012).

Key:
[1] = molecular target: Serine/threonine-protein kinase PAK 6 (Homo sapiens) (UniProt Q9NQU5); settings: at 1 µM;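 note: values are mean percent inhibition of PAK6 kinase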
[2] = test system: Tyrosine-protein kinase ABL1 (Homo sapiens), P00519 [E255K]; settings: at 0.1 µM
[3] = test system: Tyrosine-protein kinase ABL1 (Homo sapiens), P00519 [E255K]; settings: at 1 µM
[4] = test system: Tyrosine-protein kinase ABL1 (Homo sapiens), P00519 [H396P]; settings: at 0.1 µM
[5] = test system: Tyrosine-protein kinase ABL1 (Homo sapiens), P00519 [H396P]; settings: at 1 µM
[6] = test system: Tyrosine-protein kinase ABL1 (Homo sapiens), P00519 [M351T]; settings: at 0.1 µM
[7] = test system: Tyrosine-protein kinase ABL1 (Homo sapiens), P00519 [M351T]; settings: at 1 µM
[8] = test system: Tyrosine-protein kinase ABL1 (Homo sapiens), P00519 [Q252H]; settings: at 0.1 µM
[9] = test system: Tyrosine-protein kinase ABL1 (Homo sapiens), P00519 [Q252H]; settings: at 1 µM
[10] = test system: Tyrosine-protein kinase ABL1 (Homo sapiens), P00519 [T315I]; settings: at 0.1 µM
[11] = test system: Tyrosine-protein kinase ABL1 (Homo sapiens), P00519 [T315I]; settings: at 1 µM
[12] = test system: Tyrosine-protein kinase ABL1 (Homo sapiens), P00519 [Y253F]; settings: at 0.1 µM
[13] = test system: Tyrosine-protein kinase ABL1 (Homo sapiens), P00519 [Y253F]; settings: at 1 µM
[14] = molecular target: Tyrosine-protein kinase ABL1 (Homo sapiens) (UniProt P00519); settings: at 0.1 µM
[15] = molecular target: Tyrosine-protein kinase ABL1 (Homo sapiens) (UniProt P00519); settings: at 1 µM
[16] = molecular target: ALK tyrosine kinase receptor (Homo sapiens) (UniProt Q9UM73); settings: at 0.1 µM
Sequence of ALK tyrosine kinase receptor (Homo sapiens) (Q9UM73 19-1620 limits assumed): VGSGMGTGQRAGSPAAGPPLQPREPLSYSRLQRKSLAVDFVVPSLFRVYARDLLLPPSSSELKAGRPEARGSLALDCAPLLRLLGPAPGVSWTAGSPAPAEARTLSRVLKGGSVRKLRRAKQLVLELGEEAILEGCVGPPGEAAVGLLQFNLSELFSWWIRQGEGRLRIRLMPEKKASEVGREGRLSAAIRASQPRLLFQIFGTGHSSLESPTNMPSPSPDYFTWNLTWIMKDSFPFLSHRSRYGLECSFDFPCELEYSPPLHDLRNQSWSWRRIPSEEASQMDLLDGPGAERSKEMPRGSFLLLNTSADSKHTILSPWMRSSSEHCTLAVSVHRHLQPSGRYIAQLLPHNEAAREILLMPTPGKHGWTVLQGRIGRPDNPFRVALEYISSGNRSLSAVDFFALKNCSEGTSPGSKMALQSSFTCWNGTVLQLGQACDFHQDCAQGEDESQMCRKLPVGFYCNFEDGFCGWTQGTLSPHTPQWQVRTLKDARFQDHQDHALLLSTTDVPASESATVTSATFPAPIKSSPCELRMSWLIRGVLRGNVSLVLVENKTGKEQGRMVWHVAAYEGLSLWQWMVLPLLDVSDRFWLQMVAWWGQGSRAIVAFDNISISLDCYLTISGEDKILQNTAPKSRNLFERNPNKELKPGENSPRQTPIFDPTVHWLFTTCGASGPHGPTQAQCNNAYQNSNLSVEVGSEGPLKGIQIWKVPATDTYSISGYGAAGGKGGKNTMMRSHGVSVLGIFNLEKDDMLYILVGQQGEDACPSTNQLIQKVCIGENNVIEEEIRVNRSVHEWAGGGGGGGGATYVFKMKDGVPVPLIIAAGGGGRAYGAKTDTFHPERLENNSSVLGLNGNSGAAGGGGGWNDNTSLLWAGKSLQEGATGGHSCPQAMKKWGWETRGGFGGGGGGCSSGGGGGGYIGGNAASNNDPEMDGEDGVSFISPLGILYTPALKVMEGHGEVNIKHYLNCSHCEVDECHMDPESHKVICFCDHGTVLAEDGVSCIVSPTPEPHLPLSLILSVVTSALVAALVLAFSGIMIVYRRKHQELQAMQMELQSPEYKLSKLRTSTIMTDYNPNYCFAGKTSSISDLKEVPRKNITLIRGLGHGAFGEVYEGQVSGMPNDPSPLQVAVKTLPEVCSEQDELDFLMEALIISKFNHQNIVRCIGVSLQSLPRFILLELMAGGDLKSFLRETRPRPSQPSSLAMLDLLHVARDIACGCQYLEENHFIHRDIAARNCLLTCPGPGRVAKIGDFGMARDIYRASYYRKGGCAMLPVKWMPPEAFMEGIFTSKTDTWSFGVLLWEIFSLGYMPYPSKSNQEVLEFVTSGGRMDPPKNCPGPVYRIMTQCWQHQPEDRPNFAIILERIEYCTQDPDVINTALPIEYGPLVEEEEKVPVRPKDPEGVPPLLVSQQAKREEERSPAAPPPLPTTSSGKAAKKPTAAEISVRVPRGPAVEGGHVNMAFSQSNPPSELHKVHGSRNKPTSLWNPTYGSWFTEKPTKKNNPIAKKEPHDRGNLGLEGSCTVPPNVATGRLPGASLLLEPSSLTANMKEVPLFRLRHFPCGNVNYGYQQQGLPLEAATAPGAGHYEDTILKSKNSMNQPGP

[17] = molecular target: ALK tyrosine kinase receptor (Homo sapiens) (UniProt Q9UM73); settings: at 1 µM
[18] = molecular target: Tyrosine-protein kinase ABL2 (Homo sapiens) (UniProt P42684); settings: at 0.1 µM
Sequence of Tyrosine-protein kinase ABL2 (Homo sapiens) (P42684 whole entry): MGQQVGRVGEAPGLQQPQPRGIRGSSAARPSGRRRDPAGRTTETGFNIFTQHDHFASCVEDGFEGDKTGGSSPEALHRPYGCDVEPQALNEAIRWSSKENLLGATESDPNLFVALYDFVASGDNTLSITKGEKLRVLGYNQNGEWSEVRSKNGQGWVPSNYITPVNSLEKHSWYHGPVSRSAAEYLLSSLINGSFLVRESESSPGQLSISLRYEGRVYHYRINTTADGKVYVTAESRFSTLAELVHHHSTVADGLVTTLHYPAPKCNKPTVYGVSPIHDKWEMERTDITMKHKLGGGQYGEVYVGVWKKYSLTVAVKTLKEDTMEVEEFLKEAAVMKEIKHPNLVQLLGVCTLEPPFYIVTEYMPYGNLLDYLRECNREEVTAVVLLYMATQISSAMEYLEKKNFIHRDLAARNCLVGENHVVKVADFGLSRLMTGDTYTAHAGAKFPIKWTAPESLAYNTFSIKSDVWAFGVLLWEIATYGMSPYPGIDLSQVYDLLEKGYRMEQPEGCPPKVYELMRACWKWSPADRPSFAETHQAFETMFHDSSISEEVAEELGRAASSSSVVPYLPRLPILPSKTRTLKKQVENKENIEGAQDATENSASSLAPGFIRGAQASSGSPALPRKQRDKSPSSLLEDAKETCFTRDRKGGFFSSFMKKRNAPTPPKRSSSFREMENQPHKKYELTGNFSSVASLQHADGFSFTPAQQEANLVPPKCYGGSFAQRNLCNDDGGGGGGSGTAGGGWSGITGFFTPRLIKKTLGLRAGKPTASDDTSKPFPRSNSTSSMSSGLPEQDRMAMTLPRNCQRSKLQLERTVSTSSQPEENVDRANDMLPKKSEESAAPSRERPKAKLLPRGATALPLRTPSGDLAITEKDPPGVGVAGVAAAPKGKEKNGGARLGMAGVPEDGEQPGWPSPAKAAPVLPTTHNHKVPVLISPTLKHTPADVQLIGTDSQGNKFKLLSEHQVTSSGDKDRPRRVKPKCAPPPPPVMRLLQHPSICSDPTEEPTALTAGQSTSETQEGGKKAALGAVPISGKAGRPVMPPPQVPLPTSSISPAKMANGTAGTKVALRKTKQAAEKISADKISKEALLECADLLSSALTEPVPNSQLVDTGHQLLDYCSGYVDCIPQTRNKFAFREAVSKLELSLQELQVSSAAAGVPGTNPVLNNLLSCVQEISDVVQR

[19] = molecular target: Tyrosine-protein kinase ABL2 (Homo sapiens) (UniProt P42684); settings: at 1 µM
[20] = molecular target: Tyrosine-protein kinase receptor UFO (Homo sapiens) (UniProt P30530); settings: at 0.1 µM;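 note: values are mean percent inhibition of AXL from the GSK PKIS screen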
Sequence of Tyrosine-protein kinase receptor UFO (Homo sapiens) (P30530 whole entry): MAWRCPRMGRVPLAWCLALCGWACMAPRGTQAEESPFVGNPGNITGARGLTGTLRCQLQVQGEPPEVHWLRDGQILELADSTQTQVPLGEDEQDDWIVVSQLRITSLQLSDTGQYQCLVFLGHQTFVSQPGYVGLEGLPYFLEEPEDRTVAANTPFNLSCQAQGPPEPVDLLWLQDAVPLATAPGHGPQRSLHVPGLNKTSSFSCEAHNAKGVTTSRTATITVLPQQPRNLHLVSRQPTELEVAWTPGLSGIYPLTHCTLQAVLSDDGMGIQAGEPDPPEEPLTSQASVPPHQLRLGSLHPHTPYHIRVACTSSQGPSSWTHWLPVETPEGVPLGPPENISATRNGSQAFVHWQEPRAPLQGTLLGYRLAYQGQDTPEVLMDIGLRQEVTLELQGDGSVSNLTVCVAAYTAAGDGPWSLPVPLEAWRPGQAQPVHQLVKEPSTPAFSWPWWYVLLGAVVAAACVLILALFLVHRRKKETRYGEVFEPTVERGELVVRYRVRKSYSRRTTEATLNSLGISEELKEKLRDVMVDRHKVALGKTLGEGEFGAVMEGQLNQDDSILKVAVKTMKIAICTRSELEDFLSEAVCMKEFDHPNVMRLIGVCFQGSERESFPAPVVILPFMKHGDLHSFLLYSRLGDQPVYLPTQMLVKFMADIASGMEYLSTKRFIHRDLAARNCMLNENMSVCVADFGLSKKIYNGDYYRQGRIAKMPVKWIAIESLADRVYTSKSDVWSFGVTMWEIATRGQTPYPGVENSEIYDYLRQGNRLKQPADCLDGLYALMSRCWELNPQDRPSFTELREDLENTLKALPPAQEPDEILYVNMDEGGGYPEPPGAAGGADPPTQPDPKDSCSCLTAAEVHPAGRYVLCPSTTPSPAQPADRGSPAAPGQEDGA

Sequence of Serine/threonine-protein kinase PAK 6 (Homo sapiens) (Q9NQU5 whole entry, looked up): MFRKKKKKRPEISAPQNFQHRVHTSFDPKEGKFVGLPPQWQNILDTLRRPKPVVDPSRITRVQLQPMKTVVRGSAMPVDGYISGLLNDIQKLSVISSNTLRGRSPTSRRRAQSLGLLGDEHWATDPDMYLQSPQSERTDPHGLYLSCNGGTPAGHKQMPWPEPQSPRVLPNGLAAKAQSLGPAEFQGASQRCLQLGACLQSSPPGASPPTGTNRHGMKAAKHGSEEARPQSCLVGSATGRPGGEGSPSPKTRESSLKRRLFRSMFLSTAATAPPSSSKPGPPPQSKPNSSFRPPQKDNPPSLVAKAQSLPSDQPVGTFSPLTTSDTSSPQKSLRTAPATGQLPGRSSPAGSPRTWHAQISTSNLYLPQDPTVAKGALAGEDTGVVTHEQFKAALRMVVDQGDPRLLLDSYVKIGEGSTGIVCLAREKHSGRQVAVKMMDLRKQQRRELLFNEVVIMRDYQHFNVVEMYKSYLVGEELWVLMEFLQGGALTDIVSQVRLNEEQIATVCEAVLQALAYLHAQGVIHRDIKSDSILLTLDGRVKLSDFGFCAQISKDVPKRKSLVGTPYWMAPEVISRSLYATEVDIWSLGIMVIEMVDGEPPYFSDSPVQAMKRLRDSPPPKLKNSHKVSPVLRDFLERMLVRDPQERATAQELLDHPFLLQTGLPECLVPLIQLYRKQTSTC

Row | Compound | inhibition [1] [%] | inhibition [2] [%] | inhibition [3] [%] | inhibition [4] [%] | inhibition [5] [%] | inhibition [6] [%] | inhibition [7] [%] | inhibition [8] [%] | inhibition [9] [%] | inhibition [10] [%] | inhibition [11] [%] | inhibition [12] [%] | inhibition [13] [%] | inhibition [14] [%] | inhibition [15] [%] | inhibition [16] [%] | inhibition [17] [%] | inhibition [18] [%] | inhibition [19] [%] | inhibition [20] [%]
1 | CN(C)CCOc1ccc(-c2nc(-c3ccncc3)c(-c3ccc4c(c3)CC/C4=N\O)[nH]2)cc1 | 9.98 | 4.28 | 17.5 | 8.42 | 34.1 | 6.36 | 30.4 | 10.1 | 45.1 | 8.51 | 41.9 | 10.2 | 40.1 | 6.41 | 40.7 | 2.17 | 8.67 | 4.57 | 19.4 | -2.86
2 | COC(=O)c1sc(-n2cnc3cc(OC)c(OC)cc32)cc1OCc1ccccc1C(F)(F)F | 0.71 | 6.91 | 22.7 | 5.82 | 18.2 | 4.03 | 16.2 | 6.05 | 18.9 | 2.67 | 4.91 | 6.46 | 21.6 | 3.86 | 12.3 | 3.59 | 12.4 | 3.44 | 5.92 | -8.88
3 | COc1cc(Nc2nccc(Nc3ccc4c(C)n[nH]c4c3)n2)cc(OC)c1OC | -1.27 | 18.5 | 67.2 | 30.1 | 78.3 | 28.9 | 75.6 | 24.5 | 72.7 | 1.65 | 14.3 | 37.6 | 83.6 | 20.3 | 69.7 | 5.55 | 39.3 | 18.4 | 69.9 | 0.91
4 | CC(C)(CO)CNC(=O)c1ccc2c(c1)/C(=N/Nc1ccc(S(N)(=O)=O)cc1)C(=O)N2 | 1.5 | -0.35 | 9 | -2.04 | 9.98 | -0.43 | 9.9 | -0.04 | 9.08 | -2 | 8.62 | -0.6 | 12.8 | -2.29 | 10.7 | -0.91 | -1.23 | -1.16 | 3.31 | 1.56
5 | N#Cc1c(NC(=O)CN2CCOCC2)sc2c1CCCC2 | -4.27 | 3.47 | 4.25 | 2.48 | 5.61 | 1.25 | 4.91 | 1.82 | 4.61 | 2.58 | 5.24 | 5.91 | 7.6 | 6.98 | 7.71 | 3.56 | 8.62 | 5.84 | 5.84 | -5.02
6 | CCc1nn2ncccc2c1-c1ccnc(NC2CC2)n1 | -4.39 | 0.71 | 4.01 | 3.05 | 6.43 | 1.9 | 4.54 | 2.92 | 7.3 | 0.33 | 1.06 | 1.02 | 4.43 | 5.52 | 6.81 | 1.99 | 5.07 | 2.35 | 5.86 | -2.55
7 | CN1CCC(n2cnc(-c3ccc(F)cc3)c2-c2ccnc(N)n2)CC1 | -6 | 3.04 | 7 | 2.82 | 11.9 | -0.15 | 7.75 | 2.65 | 6.83 | 1.94 | 5.74 | 1.88 | 8.15 | 2.31 | 8.97 | 1.26 | 4.21 | 2.89 | 7.64 | -3.77
8 | Cc1ccc(O)cc1Nc1ccnc2cc(-c3ccccn3)ccc12 | 4.08 | 93.5 | 96.2 | 94.7 | 97.2 | 93.6 | 97.9 | 94 | 98 | 10.1 | 50.7 | 95.5 | 98.2 | 84.3 | 89.4 | 5.32 | 34.1 | 74.3 | 95.7 | -5.44
9 | COc1ccc(-c2cc3c(N)ncnc3o2)cc1 | -9.7 | 0.23 | 5.63 | -0.22 | 11 | 0.58 | 11.2 | -0.72 | 9.12 | 0.76 | 2.97 | -0.25 | 10.8 | 2.28 | 11.4 | -1.19 | 1.1 | 0.1 | 5.3 | 2.44
10 | COc1cccc(-c2c[nH]c3c(N/N=C/c4ccncc4)ncnc23)c1 | -1.79 | 65 | 91.1 | 76.2 | 93.6 | 76.5 | 92.5 | 79.8 | 92.6 | 11.8 | 57.7 | 73 | 93.2 | 57.6 | 81.7 | 0.85 | 1.19 | 41.8 | 78.6 | -2.43
11 | CCn1c(-c2nonc2N)nc2c(C#CC(C)(C)O)ncc(OC3CCNCC3)c21 | 76 | -0.7 | -0.01 | 2.05 | 2.1 | -0.57 | 0.51 | 0.98 | 0.41 | 2.72 | 1.99 | -0.54 | 0.66 | 4.72 | 3.17 | 1.83 | 4.92 | 2.02 | 3.67 | -1.51
12 | O=C(Nc1n[nH]c2cc(-c3ccc(F)cc3)ccc12)C1CC1 | -5.36 | 9.03 | 23.3 | 11.3 | 46.6 | 11.5 | 55.2 | 7.91 | 33.9 | 19.5 | 69.4 | 10.8 | 40.1 | 5.81 | 40.4 | 1.12 | 2.06 | 3.46 | 12.3 | -5.44
13 | NC(=O)c1sc(-n2cnc3ccc(C(F)(F)F)cc32)cc1OCc1ccccc1Br | -7.15 | 3.08 | 2.1 | 3.37 | 3.08 | 1.6 | 3.37 | 3.06 | 3.55 | 1.98 | 3.2 | 3.65 | 2.05 | 2.31 | 4.26 | 1.39 | 3.73 | 1.79 | 2.59 | -8.18
